According to PubChem BioAssay AID1159580 (chemical genetic matrix, 2015):
Screen size: about 5,500 compounds; about 2,000 (36%) were called active. About 18% were inconclusive and are not listed. Rule as the data show it: active = normalized growth mostly below about 0.91 (no sharp cut-off); inconclusive = no clear call, values can overlap the other calls; inactive = mostly above about 0.92. The list shows a part of the results.

Assay: chemical genetic growth profiling, strain panel (AID 1159580);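 also: tested at 20 µM; growth read once vehicle control cultures reached saturation at 30 °C; 1 = growth at the plate median or of vehicle wells; lower values mean less growth of the strain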
Conditions: growth OD

Measured: normalized growth

CC(=O)Oc1cc(OC(C)=O)c2c(=O)c(-c3ccccc3)coc2c1
inactive: S. cerevisiae deletion strains, locus YAL013W, strain DEP1, hits give low values 0.995 | S. cerevisiae deletion strains, locus YBR021W, strain FUR4, hits give low values 0.978 | S. cerevisiae deletion strains, locus YBR229C, strain ROT2, hits give low values 1 | S. cerevisiae deletion strains, locus YCL029C, strain bik1, hits give low values 1 | S. cerevisiae deletion strains, locus YDL035C, strain GPR1, hits give low values 0.997 | S. cerevisiae deletion strains, locus YDL074C, strain BRE1, hits give low values 0.989 | S. cerevisiae deletion strains, locus YDL101C, strain DUN1, hits give low values 1.01 | S. cerevisiae deletion strains, locus YDL134C, strain PPH21, hits give low values 1.01 | S. cerevisiae deletion strains, locus YDL185W, strain tfp1, hits give low values 0.998 | S. cerevisiae deletion strains, locus YDL192W, strain arf1, hits give low values 0.993 | S. cerevisiae deletion strains, locus YDR101C, strain arx1, hits give low values 0.982 | S. cerevisiae deletion strains, locus YDR150W, strain NUM1, hits give low values 1.02 | S. cerevisiae deletion strains, locus YDR162C, strain NBP2, hits give low values 1.01 | S. cerevisiae deletion strains, locus YDR318W, strain mcm21, hits give low values 0.982 | S. cerevisiae deletion strains, locus YDR388W, hits give low values 1 | S. cerevisiae deletion strains, locus YDR502C, strain sam2, hits give low values 0.978 | S. cerevisiae deletion strains, locus YEL061C, strain CIN8, hits give low values 1.01 | S. cerevisiae deletion strains, locus YER110C, hits give low values 0.992 | S. cerevisiae deletion strains, locus YER155C, strain BEM2, hits give low values 1.01 | S. cerevisiae deletion strains, locus YER167W, strain BCK2, hits give low values 1.02 | S. cerevisiae deletion strains, locus YGL078C, strain dbp3, hits give low values 0.991 | S. cerevisiae deletion strains, locus YGL086W, strain mad1, hits give low values 1 | S. cerevisiae deletion strains, locus YGL248W, strain PDE1, hits give low values 1.01 | S. cerevisiae deletion strains, locus YGR078C, strain PAC10, hits give low values 1 | S. cerevisiae deletion strains, locus YGR135W, strain pre9, hits give low values 0.985 | S. cerevisiae deletion strains, locus YGR229C, strain SMI1, hits give low values 1.02 | S. cerevisiae deletion strains, locus YGR252W, strain gcn5, hits give low values 0.888 | S. cerevisiae deletion strains, locus YHR030C, strain SLT2, hits give low values 1.01 | S. cerevisiae deletion strains, locus YHR079C, strain IRE1 (second series), hits give low values 0.98 | S. cerevisiae deletion strains, locus YHR094C, strain hxt1, hits give low values 0.988 | S. cerevisiae deletion strains, locus YHR129C, strain ARP1, hits give low values 1 | S. cerevisiae deletion strains, locus YHR200W, strain rpn10, hits give low values 1 | S. cerevisiae deletion strains, locus YIL066C, strain RNR3, hits give low values 1.02 | S. cerevisiae deletion strains, locus YIL073C, strain SPO22, hits give low values 1 | S. cerevisiae deletion strains, locus YIL125W, strain kgd1, hits give low values 0.992 | S. cerevisiae deletion strains, locus YIR030C, strain dcg1, hits give low values 1 | S. cerevisiae deletion strains, locus YJL095W, strain BCK1, hits give low values 1.01 | S. cerevisiae deletion strains, locus YJL134W, strain LCB3, hits give low values 1.01 | S. cerevisiae deletion strains, locus YJL168C, strain set2, hits give low values 1 | S. cerevisiae deletion strains, locus YJL187C, strain SWE1 (second series), hits give low values 1 | S. cerevisiae deletion strains, locus YJR043C, strain POL32, hits give low values 0.987 | S. cerevisiae deletion strains, locus YJR075W, strain HOC1, hits give low values 1.02 | S. cerevisiae deletion strains, locus YKL009W, strain mrt4, hits give low values 1.02 | S. cerevisiae deletion strains, locus YKL068W, hits give low values 0.993 | S. cerevisiae deletion strains, locus YKL085W, strain MDH1 (second series), hits give low values 0.982 | S. cerevisiae deletion strains, locus YKL085W, strain MDH1, hits give low values 0.982 | S. cerevisiae deletion strains, locus YKL190W, strain CNB1, hits give low values 1.03 | S. cerevisiae deletion strains, locus YKR001C, strain vps1, hits give low values 0.944 | S. cerevisiae deletion strains, locus YLR039C, strain RIC1, hits give low values 0.901 | S. cerevisiae deletion strains, locus YLR058C, strain SHM2, hits give low values 1.01 | S. cerevisiae deletion strains, locus YLR102C, strain apc9, hits give low values 1 | S. cerevisiae deletion strains, locus YLR262C, strain YPT6, hits give low values 0.913 | S. cerevisiae deletion strains, locus YLR268W, strain sec22, hits give low values 0.983 | S. cerevisiae deletion strains, locus YLR330W, strain CHS5, hits give low values 1.01 | S. cerevisiae deletion strains, locus YLR342W, strain FKS1 (second series), hits give low values 0.966 | S. cerevisiae deletion strains, locus YLR371W, strain rom2, hits give low values 1 | S. cerevisiae deletion strains, locus YLR418C, strain cdc73, hits give low values 0.891 | S. cerevisiae deletion strains, locus YML016C, strain PPZ1, hits give low values 1.02 | S. cerevisiae deletion strains, locus YML032C, strain rad52, hits give low values 1 | S. cerevisiae deletion strains, locus YML124C, strain tub3, hits give low values 0.995 | S. cerevisiae deletion strains, locus YMR078C, strain ctf18, hits give low values 1 | S. cerevisiae deletion strains, locus YMR223W, strain ubp8, hits give low values 0.992 | S. cerevisiae deletion strains, locus YMR263W, strain SAP30, hits give low values 1 | S. cerevisiae deletion strains, locus YMR307W, strain GAS1, hits give low values 0.858 | S. cerevisiae deletion strains, locus YNL067W, strain RPL9B, hits give low values 1 | S. cerevisiae deletion strains, locus YNL128W, strain TEP1, hits give low values 1.03 | S. cerevisiae deletion strains, locus YNL153C, strain GIM3, hits give low values 1.02 | S. cerevisiae deletion strains, locus YNL233W, strain BNI4, hits give low values 1.02 | S. cerevisiae deletion strains, locus YNL250W, strain rad50, hits give low values 0.974 | S. cerevisiae deletion strains, locus YNL271C, strain bni1, hits give low values 0.991 | S. cerevisiae deletion strains, locus YNL298W, strain CLA4, hits give low values 0.999 | S. cerevisiae deletion strains, locus YNL307C, strain MCK1, hits give low values 0.932 | S. cerevisiae deletion strains, locus YNL322C, strain KRE1, hits give low values 1.01 | S. cerevisiae deletion strains, locus YNR052C, strain pop2, hits give low values 0.989 | S. cerevisiae deletion strains, locus YOL006C, strain TOP1, hits give low values 0.991 | S. cerevisiae deletion strains, locus YOL012C, strain htz1 0.735 | S. cerevisiae deletion strains, locus YOL147C, strain pex11, hits give low values 0.994 | S. cerevisiae deletion strains, locus YOR061W, strain CKA2, hits give low values 1.02 | S. cerevisiae deletion strains, locus YOR069W, strain VPS5, hits give low values 1.01 | S. cerevisiae deletion strains, locus YOR136W, strain idh2, hits give low values 0.997 | S. cerevisiae deletion strains, locus YOR144C, strain elg1, hits give low values 1 | S. cerevisiae deletion strains, locus YOR184W, strain ser1, hits give low values 0.986 | S. cerevisiae deletion strains, locus YOR316C, strain cot1, hits give low values 1 | S. cerevisiae deletion strains, locus YPL055C, strain LGE1, hits give low values 0.991 | S. cerevisiae deletion strains, locus YPL241C, strain CIN2, hits give low values 1.01 | S. cerevisiae deletion strains, locus YPR119W, strain clb2, hits give low values 0.999 | S. cerevisiae deletion strains, locus YPR141C, strain kar3, hits give low values 0.979 | S. cerevisiae deletion strains, locus YPR163C, strain tif3, hits give low values 0.994 | S. cerevisiae deletion strains, locus YPR167C, strain met16, hits give low values 0.996 | S. cerevisiae deletion strains, strain wtn01, hits give low values 0.984 | S. cerevisiae strains, strain wild type, hits give low values 1.01
